Sampled rows, rich in hits. Any-hit rate of the full collection: about 7.3%.
ELG1 genotoxic = inducers of genotoxicity in HEK293T ELG1-luciferase cells. Potency, µM (titrated, usually from 46 µM), usual class: activators. hit rate 1.3% among 330,000. HEK293T ELG1-luciferase reporter, luminescence, 16 h; note: nearly all actives have a fitted effect of over 60% in size
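Genotoxic stress is detected as increased luminescence from luciferase-tagged ELG1 in HEK293T cells, measured with ONE-Glo after a 16 hr treatment at 37 °C.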
FLuc modulator = inhibits or activates purified firefly luciferase, miR-21 counter-screen | purified FLuc, Km substrates, luminescence inhibition | hit rate 6.9% among 360,000 | Potency, µM (titrated, usually from 57.5 µM), most hits filed as inhibitors | AID 588342; note: nearly all actives have a fitted effect of over 55% in size
Target sequence (P08659 whole entry, looked up): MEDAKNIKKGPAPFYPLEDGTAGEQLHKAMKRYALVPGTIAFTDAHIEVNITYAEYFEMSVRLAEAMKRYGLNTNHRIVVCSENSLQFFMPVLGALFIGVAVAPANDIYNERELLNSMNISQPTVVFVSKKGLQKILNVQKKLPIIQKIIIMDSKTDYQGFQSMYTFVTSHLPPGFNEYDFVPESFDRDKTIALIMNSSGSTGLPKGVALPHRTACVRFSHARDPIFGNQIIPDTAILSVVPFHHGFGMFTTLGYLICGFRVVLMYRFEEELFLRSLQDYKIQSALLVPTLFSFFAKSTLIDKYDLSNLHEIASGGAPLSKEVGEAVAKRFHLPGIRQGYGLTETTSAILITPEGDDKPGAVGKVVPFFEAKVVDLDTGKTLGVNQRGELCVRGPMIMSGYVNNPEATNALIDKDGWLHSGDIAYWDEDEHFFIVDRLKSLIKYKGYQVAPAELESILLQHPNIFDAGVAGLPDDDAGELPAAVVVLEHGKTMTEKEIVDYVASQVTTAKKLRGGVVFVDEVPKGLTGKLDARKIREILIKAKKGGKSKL
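Purified P. pyralis luciferase, 10 nM final, with Km-level 10 uM D-luciferin and 10 uM ATP in 50 mM Tris acetate pH 7.5, 10 mM Mg acetate, 0.01% Tween-20, 0.05% BSA; 6-point qHTS titration about 60 µM downward; luminescence read.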
NPC1 promoter act = activates the NPC1 promoter. Potency, µM (series often up to 9.22 µM), actives largely listed as activators. Huh7 NPC1 promoter luciferase reporter, 24 h. hit rate 2.4% among 320,000; note: nearly all actives have a fitted effect of over 60% in size
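Stably transfected Huh7 (NPC1 promoter→luciferase), 1500 cells/well in Opti-MEM + 10% FBS, 2 h settle, then compound 24 h at 37 °C. Luminescence after 10 min with Amplite reagent.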
SMN2 splice up = SMN2 splice variant enhancement. hit rate 2.8% among 210,000. Potency, µM (top dose mostly 46.1 µM), most hits filed as activators. HEK293 SMN2-luciferase splicing reporter, luminescence, 30-36 h; note: nearly all actives have a fitted effect of over 55% in size
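HEK293 cells carry an SMN2 […]–luciferase reporter in which exon 7 inclusion puts luciferase in frame. Cells were plated 10-12 h before compound addition, then incubated 30-36 h at 37C. ONE-Glo luminescence was read; sodium butyrate at 4.5 mM final served as control.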
p53 reactivator = restores transcriptional activity of mutant p53. H1299 p53-A138V BP100-luciferase reporter, luminescence, 24 h. Potency, µM (doses to about 92.2 µM), most hits filed as activators. hit rate 0.063% among 320,000; note: nearly all actives have a fitted effect of over 45% in size
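H1299 (p53-null), stable ts p53-A138V + BP100-Luc; 1000 cells/well, Opti-MEM/10% FBS; cpd 4 pt, 1:5; 24 h, 37 deg C, 5% CO2; detection reagent 10 min RT; luminescence.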
Rab9 promoter act = activates the Rab9 promoter. hit rate 2.8% among 320,000. Potency, µM (titrated, usually from 9.22 µM), actives largely listed as activators. Huh7 Rab9 promoter-luciferase reporter, luminescence, 24 h; note: nearly all actives have a fitted effect of over 60% in size
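Promoter activation is measured as luciferase luminescence in Huh7 cells stably transfected with a Rab9 promoter–luciferase construct, following 24 h compound exposure at 37 °C and 10 min reagent incubation at ambient temperature.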
Hits are given with their value; i = inactive; ? = inconclusive; nt = not tested or not shown; [ ] = remark or other dose. Calls come from the whole dose curve; as a rule, active = well fitted curve in the direction sought with a large enough effect; inconclusive = small, poorly fitted or top-dose-only effect, or another doubt; inactive = no such curve, though single readings can be large; an effect the other way counts as inactive or inconclusive.

SMILES	ELG1 genotoxic	FLuc modulator	NPC1 promoter act	SMN2 splice up	p53 reactivator	Rab9 promoter act
C=CCNC(=O)/C(C#N)=C/c1ccc(SC)cc1	i	12µM	i	i	i	i
Cc1nn(-c2ccccc2)c(C)c1-c1cc(C(=O)N/N=C/c2ccc(O)cc2)[nH]n1	i	21µM	i	nt	i	i
CC(C)(C)c1ccc(-c2nnc(N)o2)cc1	?	6.01µM	2.82µM	nt	i	2.82µM
O=C(CSc1nnc(-c2ccccc2O)o1)N1CCc2ccccc2C1	i	i	i	i	i	i
Cc1nn(-c2ccccc2)c(N2CCCC2)c1/C=N/NC(=O)c1cc(-c2cccnc2)nc2ccccc12	i	i	i	i	i	i
NCCS(=O)O	nt	nt	i	i	nt	i
Cc1ccc2c(c1)N(C(=O)N1CCC(C(=O)NCCc3ccc(Cl)cc3)CC1)CC(C)O2 (configuration not stated)	nt	i	nt	nt	nt	nt
CCCCN(c1ccccc1)c1ncnc2c1cnn2-c1cccc(C)c1	nt	i	nt	nt	nt	nt
CCN1CCc2nc3sc(C(=O)c4ccc(F)cc4)c(N)c3cc2C1	nt	i	nt	nt	nt	nt
CCN1CCc2c(sc(NC(=S)NC(=O)c3ccccc3)c2C#N)C1	i	i	i	i	i	i
CCS(=O)(=O)N1N=C(c2cccs2)CC1c1cc2cc(C)ccc2nc1Cl (configuration not stated)	i	17µM	i	nt	i	i
COc1cccc(OCc2cc(/C=N/NC(=O)c3ccn[nH]3)ccc2OC)c1	i	15µM	i	i	i	i
COc1ccc(CN(Cc2ccco2)c2cnc(S(C)(=O)=O)nc2C(=O)Nc2ccc(F)cc2)cc1	nt	i	nt	nt	nt	nt
Cc1c(Cc2ccccc2)c(=O)oc2cc(OCC(=O)N3CCC(C(=O)O)CC3)ccc12	i	21µM	i	nt	nt	i
O=S(=O)(Nc1ccc(-c2cn3c(n2)SCC3)cc1)c1cccs1	i	i	i	i	i	i
CCOc1ccc(NS(=O)(=O)c2ccc3c4c(cccc24)C(=O)N3)cc1	nt	i	nt	i	nt	nt
Cc1ccc(N=c2ssnc2Cl)cc1	i	21µM	i	i	i	i
COc1cccc(Cn2c(CNS(=O)(=O)c3ccc(C(C)(C)C)cc3)nc3cccnc32)c1	nt	i	nt	nt	nt	nt
CC(=O)c1ccc(OCC(=O)c2ccc(-c3ccccc3)cc2)cc1	i	i	i	i	i	i
Cc1cc(/C=C(\C#N)C(=O)NC2CC2)c(C)[nH]1	?	12µM	3.98µM	11.2µM	?	3.16µM
Nn1c(COc2cccc(Br)c2)nnc1SCC(=O)NCC1CCCO1 (configuration not stated)	i	i	i	nt	i	i
c1cncc(-c2noc(-c3ccco3)n2)c1	?	?	3.16µM	i	i	3.98µM
O=[N+]([O-])c1ccccc1N/N=C/c1cccc(O)c1O	10µM	1.5µM	3.5µM	nt	?	i
O=C(NC(=S)Nc1ccc2[nH]ncc2c1)c1ccccc1	i	?	?	i	i	?
O=C(N1CCOCC1)C1(c2ccccc2)CCCCC1	i	i	i	32µM	i	i
SMILES	ELG1 genotoxic	FLuc modulator	NPC1 promoter act	SMN2 splice up	p53 reactivator	Rab9 promoter act
Cc1ccc(OCCn2nnc3ccccc32)cc1C	?	21.3µM	2.51µM	nt	i	2.51µM
CN(C)CCCSc1nc2ccccc2[nH]1	nt	nt	nt	i[9.22 µM]	nt	nt
O=C(O)COc1ccccc1/C=N/NC(=O)c1cc(-c2ccc(F)cc2)nc2ccccc12	i	1.9µM	i	i	i	i
COc1cccc(/C=N/NC(=O)c2ccc(=O)[nH]n2)c1O	i	3.4µM	i	nt	i	i
COC(=O)CSc1nnc(NC(=O)c2ccc3c(c2)OCO3)s1	14.6µM	0.536µM	i	nt	i	?
CCOc1ccc(-c2nc(-c3cccs3)c(CC(=O)O)s2)cc1OC	?	3µM	i	i	i	?
Cc1cc(N2CCOCC2)nc2ccc(NC(=O)CCC(=O)N3CCCC(C)C3)cc12 (configuration not stated)	?	21.3µM	3.98µM	12.6µM	i	?
Cc1cccc(-n2ncc3c(Nc4ccc(C)c(Cl)c4)ncnc32)c1	nt	i	nt	nt	nt	nt
Cc1ccc(CSc2ncc(Cl)c(C(=O)NCCc3ccc(S(N)(=O)=O)cc3)n2)cc1	nt	i	nt	i	nt	nt
Cc1nc2ccc(S(=O)(=O)NCC(=O)Nc3ccc(F)cc3F)cc2s1	nt	i	nt	i	nt	nt
N#C/C(=C\c1ccc[nH]1)C(=O)Nc1ccccc1Cl	?	i	0.708µM	nt	?	?
CNC[C@H](NC[C@@H](NCCCc1ccccc1)c1ccccc1)[C@H](C)O	i	i	i	nt	nt	i
Cc1cc(C)c(NC(=O)COCc2cc(-c3cccs3)on2)c(C)c1	nt	i	nt	nt	nt	nt
CSc1ccccc1C(=O)Nc1nc2ccccc2c(=O)[nH]1	i	19µM	i	nt	i	2.8µM
Cc1ccc(CSc2nc3c(c(N(C)C)n2)CCCC3)cc1	?	i	i	i	i	i
CCOC(=O)c1ccc(NC(=O)c2cc(S(=O)(=O)N3CCOCC3)ccc2O)cc1	i	15.1µM	i	i	i	i
CCCCN(CCCC)C(=O)CN(C)S(=O)(=O)c1ccc2c(c1)c(=O)n(C)c(=O)n2C	nt	i	nt	i	nt	nt
CS(=O)(=O)c1ccc2c(c1)sc1nc(=O)c(/C=C3/C=CC(=O)C(O)=C3)c(N)n12	?	4.8µM	i	nt	i	i
Cc1c(CC(=O)O)c(=O)oc2cc(OCc3ccc(Cl)cc3)ccc12	i	8.5µM	i	nt	i	i
Cc1ccc(C(=O)CCS(=O)(=O)c2ccc(F)cc2)cc1	i	0.757µM	i	nt	i	i
CC1=C(C(=O)OCC2CCCO2)C(c2ccccc2)NC(=O)N1 (configuration not stated)	i	i	i	nt	i	i
O=C(NCSc1ccccc1)c1ccccc1	?	10.7µM	2.51µM	nt	?	1.41µM
COc1ccc(NC(=S)NC(=O)c2ccc(Br)o2)cc1	?	9.53µM	?	8.91µM	i	3.16µM
C/C(=C\C(=O)c1ccccc1)Nc1ccc2c(c1)OCO2	?	3.79µM	2.82µM	22.4µM	?	3.98µM
COc1ccc(OC)c(/C=N/NC(=O)c2ccc3nc[nH]c3c2)c1	i	?	i	nt	i	i
SMILES	ELG1 genotoxic	FLuc modulator	NPC1 promoter act	SMN2 splice up	p53 reactivator	Rab9 promoter act
N/C(=N\OC(=O)C1CCCCC1)c1cccnc1	i	19µM	i	i	i	i
O=C(CCCC(=O)c1ccc(F)cc1)c1ccc(F)cc1	?	3.01µM	2.82µM	nt	?	1µM
COCC(=O)N1CCC2(CCCN(C(=O)Nc3cccc(F)c3)C2)CC1	nt	nt	nt	i	nt	nt
COC(=O)Cc1c(C)c2ccc(OC(=O)c3ccccc3)cc2oc1=O	i	15µM	i	i	?	i
COc1ccc(-c2nc3n(n2)C(c2ccccc2F)C(C(=O)Nc2cccnc2)=C(C)N3)cc1OC (configuration not stated)	nt	i	nt	i	nt	nt
Cc1cc(C)n2ncc(-c3cccc(Br)c3)c2n1	i	i	i	nt	i	i
Cc1cccc(Nc2ncccc2C(=O)O)c1C	i	21.3µM	i	nt	?	i

Assay outcomes: PubChem, National Center for Advancing Translational Sciences (NCATS)
